Screens deposited in PubChem BioAssay by several laboratories.
ERa coact inh: blocks coactivator binding to human estrogen receptor alpha; P03372; TR-FRET ER-alpha LBD / SRC-1 peptide, estradiol-bound; inhibition, % at 25.6 µM; 86,000 tested, 1.7% active; AID 629; in the data active means inhibition above about 50%;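 further: 0% = receptor plus peptide control and 100% = peptide only without receptor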
ERa coact pot: ER-alpha (human) coactivator binding potentiation; TR-FRET ERalpha-LBD/SRC-Cy5 coactivator binding, 2 h; 100 = basal binding, no effect; coactivator binding (% of control), % at 25.6 µM; 86,000 tested, 1.3% active; AID 639; in the data active means activity above about 200%;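 further: binding measured in presence of low estradiol as agonist stimulus; 0% = peptide alone without receptor and 100% = receptor with peptide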
HePTP inh: human HePTP phosphatase inhibition; P35236; recombinant HePTP phosphatase activity, OD absorbance; inhibition, % at 20 µM; 110,000 tested, 0.64% active; in the data active means inhibition above about 50%;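 further: plate controls were vehicle for no effect and reference inhibitor for full effect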
Target sequence (P35236 whole entry, looked up): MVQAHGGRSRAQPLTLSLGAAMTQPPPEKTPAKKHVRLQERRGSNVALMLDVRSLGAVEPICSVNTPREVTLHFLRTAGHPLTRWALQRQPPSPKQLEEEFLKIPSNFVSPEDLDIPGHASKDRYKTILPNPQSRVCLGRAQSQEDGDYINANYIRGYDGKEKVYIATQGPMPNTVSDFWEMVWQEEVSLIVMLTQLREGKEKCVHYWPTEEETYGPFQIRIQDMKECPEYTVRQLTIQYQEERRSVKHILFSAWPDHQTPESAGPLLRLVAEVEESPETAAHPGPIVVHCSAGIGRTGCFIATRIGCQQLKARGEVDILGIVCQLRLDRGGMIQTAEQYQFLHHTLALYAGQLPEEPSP
Smad3 inh: Smad3 (human) transcription factor binding inhibition. 88,000 tested, 0.29% active. inhibition, % at 25 µM. P84022. AID 630. TR-FRET Smad3/Dy647-FoxH1 peptide binding, europium anti-His;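 active means compounds that reduce the energy-transfer binding signal between the protein and its labelled peptide by more than half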;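 further: 0% = Smad3 plus labelled peptide maximal FRET and 100% = peptide-only background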
Calb biofilm kill: kills Candida albicans biofilms; C. albicans biofilm + clotrimazole, Alamar Blue; inhibition, % at 6 µM; 85,000 tested, 0.14% active; AID 834;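 active means inhibition above 20%; inactive means inhibition below 20%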;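 further: preformed 24 hr biofilms exposed to compound for 48 hr; 0% = biofilm without compound and 100% = blank killed by clotrimazole plus chlorhexidine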
ERb SRC1 inh: blocks coactivator binding to human estrogen receptor beta | TR-FRET ER-beta LBD / SRC1-Cy5 peptide binding; receptor agonist-loaded with 1 µM estradiol | inhibition, % at 25.6 µM | 86,000 tested, 1.3% active | AID 633;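 active means compounds whose percent inhibition of the receptor-coactivator binding signal exceeds about 50% in the single-dose screen, limit read from the data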;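 further: 0% = receptor plus peptide wells without compound and 100% = peptide-only wells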
Active calls of the source: *; / = no result shown; + = active, no number; [ ] = another dose, or the depositor's remark. This is a sample that favours compounds with a hit; in the whole collection about 2.9% have one here.

SMILES	ERa coact inh	ERa coact pot	HePTP inh	Smad3 inh	Calb biofilm kill	ERb SRC1 inh
Cc1ccccc1C(=O)Nc1sc2c(c1C(N)=O)CCCCC2	/	/	1	/	/	/
Cc1oc(C(N)=O)cc1COc1ccccc1C(N)=O	/	/	1	/	/	/
CCOC(=O)C1=C(O)/C(=C/c2ccc(F)cc2)SC1=Nc1ccc([N+](=O)[O-])cc1	/	/	-11	/	/	/
CC(=O)c1c(COC(=O)c2cccnc2)nc2ccccc2[n+]1[O-]	65*[fluorescence artefact?]	52	4	-3	6	57*[fluorescence artefact?]
CCc1cccc2c(C(=O)Cn3nnc(-c4ccc(OC)c(OC)c4)n3)c[nH]c12	62*	103	/	9	-2	27
Cc1ccc2cc(CCNS(=O)(=O)c3ccc(F)cc3)c(=O)[nH]c2c1	3	216*	-1	4	5	-3
N=C1S/C(=C\c2ccc(-c3cccc([N+](=O)[O-])c3)o2)C(=O)N1c1ccc2c(c1)OCO2	/	/	3	/	/	/
CCc1c(C)sc(NC(=O)CC#N)c1C#N	77*[fluorescence artefact?]	40	7	1	4	64*[fluorescence artefact?]
Cc1ccc(/C=C2\C(=O)NC(=S)N(c3ccc(Br)cc3C)C2=O)o1	/	/	87*	/	/	/
CC(C)Cn1c(CN2C(=O)c3ccccc3C2=O)nc2ccccc2c1=O	29	370*[fluorescence artefact?]	5	28	3	25
Cc1ccccc1N(CC(=O)Nc1ccc(Cl)c(Cl)c1)S(C)(=O)=O	/	/	-7	/	/	/
C/C(N)=C(/C#N)C(=O)CSc1nnnn1-c1ccc(C)cc1	51*[fluorescence artefact?]	59	3	11	10	64*
COCc1cc(=O)n2c(-c3ccc(C)cc3)n[nH]c2n1	45	55	-9	1	7	60*
O=C1c2ccccc2-c2c1cccc2C(=O)N1CCOCC1	-3	110	/	0	5	56*[fluorescence artefact?]
COc1ccccc1-n1cnnc1SCC(=O)c1cc(C)n(Cc2cccs2)c1C	6	106	-1	-6	7	0
O=C(Nc1cccc2nsnc12)c1ccc2c(c1)OCCO2	-9	114	-2	9	9	-5
CCc1nc(N2CCN(C(=O)c3ccco3)CC2)c2oc3ccccc3c2n1	2	93	9	2	1	1
c1cc(-c2nc3ccccc3o2)nc(-c2nc3ccccc3o2)c1	12	248*	23	8	6	29
O=C1CC(c2ccc(F)cc2)Cc2nc(N3CCc4ccccc43)ncc21 (stereo not drawn)	23	203*[fluorescence artefact?]	6	41	6	24
CCOc1cc(OCC)cc(C(=O)Nc2ccc(-c3nc4ccc(C)cc4o3)cc2)c1	/	/	12	/	/	/
CCOc1cc(/C=C2\C(=O)N(c3ccc(S(N)(=O)=O)cc3)N=C2C)cc(Br)c1O	/	/	22	/	/	/
COc1cc(C(c2sc3nc(C)nn3c2O)N2CCN(c3ccccc3)CC2)cc(OC)c1OC (stereo not drawn)	83*[fluorescence artefact?]	107	1	3	2	-6
c1cnn(-c2cc(NC3CCCCC3)ncn2)c1	/	/	-6	/	/	/
Cc1cccc2c1N(C(=O)c1ccco1)C(C)(C)c1ssc(=S)c1-2	/	/	-17	/	/	/
COC(=O)c1cc(NC(=O)/C=C/c2ccc(OC)cc2)cc(C(=O)OC)c1	/	/	-14	/	/	/
SMILES	ERa coact inh	ERa coact pot	HePTP inh	Smad3 inh	Calb biofilm kill	ERb SRC1 inh
O=C(Nc1cccc([N+](=O)[O-])c1)c1cc(-c2ccco2)nc2ccccc12	/	/	103*	/	/	/
CS(=O)(=O)N(Cc1ccc(Cl)cc1)c1ccc(C(=O)NC2CCCC2)cc1	/	/	1	/	/	/
O=C(Nc1ccc(N2CCOCC2)cc1)c1ccc2nc(-c3ccco3)c(-c3ccco3)nc2c1	80*[fluorescence artefact?]	42	14	15	-2	50*[fluorescence artefact?]
COCCCN1C(=O)C(=O)/C(=C(/O)c2ccc3c(c2)OCCO3)C1c1ccc(C(=O)OC)cc1 (stereo not drawn)	77*[fluorescence artefact?]	68	-3	28	7	80*[fluorescence artefact?]
O=C(CCc1ccccc1)Nc1nc(-c2ccc(Cl)c(Cl)c2)cs1	/	/	3	/	/	/
Cc1ccc(Cl)cc1N1C(=O)C2C3C=CC(CO)(O3)C2C1=O (stereo not drawn)	/	/	2	/	/	/
COC(=O)C1=C(C)N(CCc2ccc(OC)c(OC)c2)C(=O)C1	16	102	96*	-9	3	-6
COc1ccc(C(=O)Nc2ccc(N3CCOCC3)cc2)cc1	/	/	-14	/	/	/
Cc1ccc(C(C(=O)NC(C)(C)C)N(Cc2cccs2)C(=O)c2csnn2)cc1 (stereo not drawn)	60*	114	/	5	9	-4
Fc1cccc(Cl)c1C=NN1CCN(c2ccc(Cl)cc2)CC1	/	/	4	/	/	/
COc1cc2c(cc1OC)-c1cc(NCc3ccccn3)nc(=O)n1CC2	-10	513*[fluorescence artefact?]	7	10	5	48
CCOc1ccc(N=Cc2ccc(OC(C)C)c(OC)c2)cc1	/	/	-15	/	/	/
CC(C)(C)c1cc(/C=N/Nc2ccc(C(F)(F)F)cn2)cc(C(C)(C)C)c1O	/	/	1	/	/	/
CCOC(=O)c1cc2c(=O)n3cccc(C)c3nc2n(Cc2ccco2)c1=NC(=O)c1cccnc1	55*[fluorescence artefact?]	64	12	10	9	58*[fluorescence artefact?]
O=C(CCC1CCCCC1)N1CCN(c2cccc(Cl)c2)CC1	/	/	4	/	/	/
O=C(c1cccc(C(=O)N2CCN(c3ncccn3)CC2)c1)N1CCN(c2ncccn2)CC1	-11	96	6	-13	11	-11
CCc1nc2ccccc2c(C(=O)OCC(=O)Nc2cccc(S(=O)(=O)N3CCOCC3)c2)c1C	-13	115	/	89*	1	-18
COc1cc(C(=O)N/C(=C/c2ccc(Br)cc2)C(=O)NC(Cc2ccccc2)C(=O)O)cc(OC)c1OC (stereo not drawn)	/	/	-9	/	/	/
COc1cc(C2C(C#N)=C(N)Oc3cc(C)n(CC4CCCO4)c(=O)c32)cc2c1OCO2 (stereo not drawn)	-5	112	5	-2	7	-10
O=C(Cn1c(=O)oc2cc(S(=O)(=O)N3CCCC3)ccc21)N1CCN(c2ccccn2)CC1	1	111	3	3	12	5
O=S(=O)(NCc1ccc2c(c1)OCO2)c1ccc(Cl)cc1Cl	/	/	6	/	/	/
c1cc2c3c(cccc3c1)C(N1CCN(C3=Nc4cccc5cccc3c45)CC1)=N2	34	203*[fluorescence artefact?]	/	-5	8	10
Cc1cc(NC(=O)CSc2nc3c(sc4ccccc43)c(=O)n2CCc2ccccc2)n[nH]1	50*[fluorescence artefact?]	131	/	-191	1	37
C=CCn1c(SCCC(=O)O)nnc1-c1cccs1	-3	108	10	1	4	-1
COc1ccc(C(C)=O)cc1COC(=O)c1ccc(OCc2c(C)noc2C)cc1	55*[fluorescence artefact?]	277*	4	-27	5	42
SMILES	ERa coact inh	ERa coact pot	HePTP inh	Smad3 inh	Calb biofilm kill	ERb SRC1 inh
Clc1ccc2nc(CSc3nnc(-c4c[nH]c5ccccc45)o3)cn2c1	31	261*[fluorescence artefact?]	-10	11	5	42
O=C(CN1C(=O)/C(=C/c2ccccc2)SC1=S)Nc1cccc(C(=O)O)c1	/	/	52*	/	/	/
NC(=O)c1ccsc1NC(=O)c1cccs1	0	114	2	-3	4	2
S=c1[nH]nc(-c2cc(-c3ccco3)[nH]n2)n1-c1ccccc1	-6	59	/	-11	-1	-14
Nc1c(C(=O)Nc2ccccc2)sc2nc(-c3ccco3)ccc12	69*[fluorescence artefact?]	125	1	10	10	58*[fluorescence artefact?]
Cc1ccc(-n2nc3cc(C)c(NC(=O)Cc4ccccc4)cc3n2)cc1	/	/	63*	/	/	/
O=C(N/N=C/C1CC=CCC1)c1ccc([N+](=O)[O-])cc1Cl (stereo not drawn)	/	/	-10	/	/	/
c1ccc(-c2nnc3sc(Cc4cccs4)nn23)cc1	64*[fluorescence artefact?]	46	4	9	6	57*
CCc1cc2ccccc2nc1SCC(=O)Nc1cc(C)on1	0	134	-3	8	8	3
c1cncc(-c2nc3cc(Cc4ccc5oc(-c6cccnc6)nc5c4)ccc3o2)c1	-34	207*[fluorescence artefact?]	3	10	5	11
